Several values for one entry are separate records, joined by “and”; a condition that tells them apart may be missing. Equal values may be shown once. About 79,000 compounds went through this panel and 15% of them were active in at least one assay; those are over-represented in the sample as a whole. Activity calls are given as the source filed them. Cut-off read from the data, not from the text of the source: active = growth inhibition above about 70%; inactive = the rest.
Assay: NCI Yeast Anticancer Drug Screen. Data for the cln2 rad14 strain (AID 165);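 note: 0% = growth equal to vehicle treated cultures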
Details: S. cerevisiae cln2 rad14 strain, at 5.0 µM (retest, dose inferred, filed as 0.5), stronger effect = higher value
Experimental: Growth inhibition of yeast strains with defined genetic alterations is measured as a screen for potential anti-cancer activity. Selected strains with alterations in DNA damage repair or cell cycle control were exposed to compounds and growth inhibition was measured relative to vehicle treated controls. The strain used in this assay is cln2 rad14

With `C1CCNCC1.O=C([CH-]C(=O)C(F)(F)F)c1ccc2c(c1)C(=O)c1ccccc1-2.O=C([CH-]C(=O)C(F)(F)F)c1ccc2c(c1)C(=O)c1ccccc1-2.O=C([CH-]C(=O)C(F)(F)F)c1ccc2c(c1)C(=O)c1ccccc1-2.O=C([CH-]C(=O)C(F)(F)F)c1ccc2c(c1)C(=O)c1ccccc1-2.[Eu+3]` as the compound, how does the growth inhibition read?
Its growth inhibition is 54% (inactive).

For `O=C(CCl)OCc1ccccc1`, which growth inhibition is on record?
The growth inhibition was 5% (inactive).

With `Cl[C](Cl)(Cl)[Hg][C](Cl)(Cl)Cl` as the compound, how does the growth inhibition read?
Its growth inhibition is 99% (active).

Which growth inhibition does the source give for `CC1(C)CC2(c3ccccc3)CC(c3ccccc3)C1C(C(=O)O)C2C(=O)O` (stereo not given) here?
Its growth inhibition is 7% (inactive).

For `CC/C(=C/c1ccc(OC)cc1OC)[N+](=O)[O-]`, which growth inhibition is on record?
The growth inhibition was 22% (inactive).

For `COc1cc(C2c3cc4c(cc3[C@@H](Nc3ccc([N+](=O)[O-])cc3)C3COC(=O)[C@H]23)OCO4)cc(OC)c1O` (stereo not given in full), which growth inhibition is on record?
The growth inhibition was 22% (inactive).

For `O=C(CBr)Nc1ccccc1`, which growth inhibition is on record?
Its growth inhibition is 25% (inactive).

With `COc1ccc2c(ccc3oc([N+](=O)[O-])cc32)c1` as the compound, how does the growth inhibition read?
The growth inhibition was 97% (active).

For `CCCC(=O)O.CCCC(=O)O.CCCC(=O)O.CCCC(=O)O.[Rh].[Rh]`, which growth inhibition is on record?
Its growth inhibition is 42% (inactive).

Same assay, conditions: S. cerevisiae cln2 rad14 strain, at 50.0 µM (retest, dose inferred, filed as 5.0), stronger effect = higher value

With `C1CCNCC1.O=C([CH-]C(=O)C(F)(F)F)c1ccc2c(c1)C(=O)c1ccccc1-2.O=C([CH-]C(=O)C(F)(F)F)c1ccc2c(c1)C(=O)c1ccccc1-2.O=C([CH-]C(=O)C(F)(F)F)c1ccc2c(c1)C(=O)c1ccccc1-2.O=C([CH-]C(=O)C(F)(F)F)c1ccc2c(c1)C(=O)c1ccccc1-2.[Eu+3]` as the compound, how does the growth inhibition read?
The growth inhibition was 77% (active).

With `O=C(CCl)OCc1ccccc1` as the compound, how does the growth inhibition read?
Its growth inhibition is 10% (inactive).

Which growth inhibition does the source give for `Cl[C](Cl)(Cl)[Hg][C](Cl)(Cl)Cl` here?
Its growth inhibition is 99% (active).

For `CC1(C)CC2(c3ccccc3)CC(c3ccccc3)C1C(C(=O)O)C2C(=O)O` (stereo not given), which growth inhibition is on record?
The growth inhibition was 99% (active).

Which growth inhibition does the source give for `CC/C(=C/c1ccc(OC)cc1OC)[N+](=O)[O-]` here?
The growth inhibition was 99% (active).

Which growth inhibition does the source give for `COc1cc(C2c3cc4c(cc3[C@@H](Nc3ccc([N+](=O)[O-])cc3)C3COC(=O)[C@H]23)OCO4)cc(OC)c1O` (stereo not given in full) here?
Its growth inhibition is 97% (active).

With `O=C(CBr)Nc1ccccc1` as the compound, how does the growth inhibition read?
The growth inhibition was 99% (active).

With `COc1ccc2c(ccc3oc([N+](=O)[O-])cc32)c1` as the compound, how does the growth inhibition read?
The growth inhibition was 96% (active).

Which growth inhibition does the source give for `CCCC(=O)O.CCCC(=O)O.CCCC(=O)O.CCCC(=O)O.[Rh].[Rh]` here?
The growth inhibition was 69% (inactive).

Same assay, conditions: S. cerevisiae cln2 rad14 strain, at 50.0 µM, stronger effect = higher value

For `C1CCNCC1.O=C([CH-]C(=O)C(F)(F)F)c1ccc2c(c1)C(=O)c1ccccc1-2.O=C([CH-]C(=O)C(F)(F)F)c1ccc2c(c1)C(=O)c1ccccc1-2.O=C([CH-]C(=O)C(F)(F)F)c1ccc2c(c1)C(=O)c1ccccc1-2.O=C([CH-]C(=O)C(F)(F)F)c1ccc2c(c1)C(=O)c1ccccc1-2.[Eu+3]`, which growth inhibition is on record?
Its growth inhibition is 61.5% (inactive).

For `O=C(CCl)OCc1ccccc1`, which growth inhibition is on record?
The growth inhibition was -21.9% (inactive).

For `C1=CC(N2CCOCC2)CC1` (stereo not given), which growth inhibition is on record?
Its growth inhibition is -45.5% (inactive).

For `Cl[C](Cl)(Cl)[Hg][C](Cl)(Cl)Cl`, which growth inhibition is on record?
Its growth inhibition is 91.5% (active).

Which growth inhibition does the source give for `C(=C/P(c1ccccc1)c1ccccc1)/P(c1ccccc1)c1ccccc1` here?
The growth inhibition was -18.4% (inactive).

For `O=C(SCC(NSc1ccccc1[N+](=O)[O-])C(=O)O)c1ccccc1` (stereo not given), which growth inhibition is on record?
The growth inhibition was 8.45% (inactive).

With `O=P(N1CCOCC1)(N1CC1)N1CC1` as the compound, how does the growth inhibition read?
Its growth inhibition is 13.7% (inactive).

With `CC(C)(Cl)[N+](=O)[O-]` as the compound, how does the growth inhibition read?
Its growth inhibition is -1.7% (inactive).

Which growth inhibition does the source give for `COc1ccc(CC2c3cc(OC)c(OC)cc3CCN2C)cc1OC` (stereo not given) here?
Its growth inhibition is -5% (inactive) and 13.1% (inactive).

For `CC1(C)CC2(c3ccccc3)CC(c3ccccc3)C1C(C(=O)O)C2C(=O)O` (stereo not given), which growth inhibition is on record?
The growth inhibition was 98.8% (active).

With `CC/C(=C/c1ccc(OC)cc1OC)[N+](=O)[O-]` as the compound, how does the growth inhibition read?
The growth inhibition was 99.3% (active).

With `COc1cc(C2c3cc4c(cc3[C@@H](Nc3ccc([N+](=O)[O-])cc3)C3COC(=O)[C@H]23)OCO4)cc(OC)c1O` (stereo not given in full) as the compound, how does the growth inhibition read?
The growth inhibition was 86.6% (active).

For `O=C(CBr)Nc1ccccc1`, which growth inhibition is on record?
Its growth inhibition is 97.3% (active).

With `Cc1cc(-c2ccccc2)cc(C)[n+]1CC[n+]1c(C)cc(-c2ccccc2)cc1C` as the compound, how does the growth inhibition read?
The growth inhibition was -47.7% (inactive).

With `NNc1cccc2c1CCC(N)C2` (stereo not given) as the compound, how does the growth inhibition read?
The growth inhibition was -11.4% (inactive).

With `Clc1cc[c]([Pb]([Cl])([Cl])[c]2ccc(Cl)cc2)cc1` as the compound, how does the growth inhibition read?
Its growth inhibition is 52.2% (inactive).

For `COc1ccc2c(ccc3oc([N+](=O)[O-])cc32)c1`, which growth inhibition is on record?
The growth inhibition was 85.2% (active).

Which growth inhibition does the source give for `Nc1ccc(C(=O)Nc2ccc([As](=O)(O)O)cc2)cc1` here?
The growth inhibition was -17.3% (inactive).

For `[Se]c1nc(N2CCOCC2)ncc1-c1ccccc1`, which growth inhibition is on record?
The growth inhibition was 0.5% (inactive).

With `C[N+](C)(C)CCP(=O)([O-])O` as the compound, how does the growth inhibition read?
Its growth inhibition is -13.1% (inactive).

Which growth inhibition does the source give for `O=C1CC2(CCNCC2)C(=O)N1N1CCOCC1` here?
The growth inhibition was 7.55% (inactive).

Which growth inhibition does the source give for `CCCC(=O)O.CCCC(=O)O.CCCC(=O)O.CCCC(=O)O.[Rh].[Rh]` here?
The growth inhibition was 43.5% (inactive).

Source: PubChem BioAssay (NCI)
